For 63 molecules, inhibition results are on record in PubChem BioAssay AID624330 (Southern Research Specialized Biocontainment Screening …, 2012).

Broadly, the inhibition is the relative decrease from the control value, in per cent.

Each structure is given as a SMILES string. Hit rate of the full screen: of about 340,000 compounds, about 2,100 (0.62%) were called active. These entries were drawn from the full list. Results with a measured potency or affinity are listed apart. Values without a mark were called inactive.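 The calls were made as follows: active = first-screen hits whose inhibition reached a set limit at any dose in the follow-up dose series; inconclusive = inhibition above the set first-screen limit but never retested; inactive = the rest.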

Sequence of Rac GTPase-activating protein 1 (Homo sapiens) (Q9H0H5 whole entry, looked up): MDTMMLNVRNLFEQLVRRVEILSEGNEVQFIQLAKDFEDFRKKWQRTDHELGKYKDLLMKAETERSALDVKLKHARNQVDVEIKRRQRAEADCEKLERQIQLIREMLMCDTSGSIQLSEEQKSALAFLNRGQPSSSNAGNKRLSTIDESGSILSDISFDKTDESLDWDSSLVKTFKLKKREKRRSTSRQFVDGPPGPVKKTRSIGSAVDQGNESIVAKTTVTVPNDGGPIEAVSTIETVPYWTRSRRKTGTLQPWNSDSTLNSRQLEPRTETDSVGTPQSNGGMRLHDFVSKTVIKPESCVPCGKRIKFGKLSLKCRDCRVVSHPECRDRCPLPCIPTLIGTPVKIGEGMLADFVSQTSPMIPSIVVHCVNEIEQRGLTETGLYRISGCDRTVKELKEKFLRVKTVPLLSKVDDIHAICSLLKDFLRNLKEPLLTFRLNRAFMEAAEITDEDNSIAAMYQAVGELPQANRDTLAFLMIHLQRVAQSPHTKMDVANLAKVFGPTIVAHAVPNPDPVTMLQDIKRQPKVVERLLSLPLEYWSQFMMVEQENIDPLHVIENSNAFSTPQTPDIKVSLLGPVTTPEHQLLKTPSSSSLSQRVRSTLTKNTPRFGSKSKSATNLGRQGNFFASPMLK

This test has as its target Rac GTPase-activating protein 1 (Homo sapiens) (UniProt Q9H0H5). As to the kind of experiment: MgcRacGAP GTPase-activating activity inhibitors, confirmation, biochemical, ADP Hunter fluorescence, primary and confirmatory (AID 624330).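 Also: fluorescence reports GDP produced by GAP-driven GTP hydrolysis.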 Conditions: MgcRacGAP-stimulated Rac1 GTP hydrolysis, at 30 µM, active compounds read high, GST-tagged Rac1 F28L mutant substrate.
As for `C[C@@H]1CN([C@@H](C)CO)C(=O)c2cc(Br)cnc2O[C@@H]1CN(C)C(=O)Nc1ccc(F)cc1`, the inhibition is 9.67%.

On to `C[C@H](NC(N)=O)C(=O)OCC(=O)Nc1ccc(OC(F)F)cc1`, for which the inhibition was 5.01%.

With `COc1ccc(C2C(C(=O)NCc3ccco3)CCC(=O)N2c2ccc(OC)cc2)cc1` (stereo not drawn), the inhibition is -1.81%.

On to `O=C(CN1CCCC1)Nc1cccc(Cl)c1`, for which the inhibition was 6.77%.

`CN(CCOc1ccc(Cl)cc1)C(=O)c1cccc(S(=O)(=O)N2CCN(c3ccc(F)cc3)CC2)c1`: the inhibition is 2.42%.

Turning to `COc1ccc(/C=N/n2c(C)nnc2C)c(OC)c1OC`, the inhibition was 8.6%.

As for `COc1cccc(/C=N/n2c(C3CCCCC3)n[nH]c2=S)c1O`, the inhibition is 17.5%.

Turning to `COc1cccc(/C=N/n2c(-c3n[nH]c4c3CCC4)n[nH]c2=S)c1OC`, the inhibition was 10.4%.

With `COc1ccc(/C=N/n2c(SC)nnc2-c2ccccc2)cc1C`, the inhibition is 12.1%.

In the case of `COc1ccc(/C=N/n2c(-c3ccc(C)cc3)n[nH]c2=S)cc1OC`, the inhibition is 8.75%.

Turning to `COc1ccc(/C=N/n2c(SC)nnc2-c2ccccc2)c(OC)c1OC`, the inhibition is 10.5%.

For `COc1ccc(/C=C/C(=O)OC2CCCCC2CN(C)C)cc1` (stereo not drawn), the inhibition is 1.25%.

In the case of `CCN1CNC(=S)N(c2cccc(C)c2C)C1`, the inhibition was 7.09%.

Regarding `O=C(O)C1(S(=O)(=O)c2ccc(Cl)cc2)CCC1`, the inhibition is 6.58%.

In the case of `Cc1cccc(N2N=C(C(=O)Nc3nc(C)cs3)CCC2=O)c1`, the inhibition is 10.5%.

With `O=C(Nc1cccnc1)c1ccccc1F`, the inhibition was 6.52%.

With `O=C1Nc2ccccc2C1=NN1CCCCCC1`, the inhibition was -3.27%.

Turning to `O=C1Nc2ccccc2/C1=N\N1CCOCC1`, the inhibition was 3.01%.

As for `CCN(Cc1ccccc1)S(=O)(=O)c1ccc(S(=O)(=O)N2CCN(CCC#N)CC2)cc1`, the inhibition is -2.32%.

Consider `Cc1ccc(NC(=O)CN(C)C(=O)CCSc2ccc(F)cc2)cc1`, for which the inhibition was 5.93%.

For `COc1cccc(CN(C)C(=O)c2ccc(C)c(S(=O)(=O)N3CCCCC3)c2)c1`, the inhibition is 3.14%.

Turning to `COCCN(C(=O)CNC(=O)c1cccs1)C(C(=O)NC1CCCC1)c1cccs1` (stereo not drawn), the inhibition was 8.07%.

For `COc1ccc(NC(=S)NCCSc2ccc(Cl)cc2)c(OC)c1`, the inhibition is -1.73%.

Take `c1ccc(Nc2ccc3c4c(cccc24)CC3)cc1`: the inhibition is 16.2%.

For `CC(=O)Nc1ccc2c3c(cccc13)CC2`, the inhibition is 3.29%.

Consider `COCc1[nH][nH]c(=O)c1C=Nc1ccccc1`, for which the inhibition was 9.38%.

As to `O=[N+]([O-])c1ccccc1N=Nc1ccc(O)cc1`, the inhibition was 9.07%.

Take `O=C(OCc1ccccc1Cl)c1cccnc1Cl`: the inhibition is -1.97%.

On to `CCCCn1c(N)c(N(CCOC)C(=O)C(C)N2C(=O)c3ccccc3C2=O)c(=O)[nH]c1=O` (stereo not drawn), for which the inhibition is 0.26%.

As for `CC(OC(=O)c1ccc(Cl)c([N+](=O)[O-])c1)C(=O)N1CCN(Cc2ccccc2)CC1` (stereo not drawn), the inhibition is 3.69%.

For `CCOc1ccccc1C(=O)NCC(=O)N(C)Cc1ccccc1C`, the inhibition was 6.49%.

As for `COc1ccccc1N(C)S(=O)(=O)c1ccc(C(=O)Nc2cccc(Br)c2)cc1`, the inhibition is 4.53%.

With `COc1cccc(-n2c(=O)c3ccccc3n3c(=S)[nH]nc23)c1`, the inhibition was 13.7%.

In the case of `CCc1ccc(-n2c(=O)c3ccccc3n3c(=S)[nH]nc23)cc1`, the inhibition was 12.2%.

On to `CCOC(=O)c1oc2ccccc2c1NC(=O)C(C)(C)C`, for which the inhibition is 4.02%.

On to `O=C(c1ccccc1)c1ccc(N2CCOCC2)c(F)c1`, for which the inhibition was 9.91%.

Regarding `Cc1cccc(C(=O)N2CCC(N3CCC(C(=O)N4CCOCC4)CC3)CC2)c1`, the inhibition is 7.61%.

Regarding `CCC1Sc2ccccc2N(CC(=O)NC2CC2)C1=O` (stereo not drawn), the inhibition is -0.26%.

For the molecule `Cc1cc(C)cc(N2C(=O)C=CC2=O)c1`, the inhibition was 1.25%.

Take `O=C(O)c1cccc(N2C(=O)C=CC2=O)c1`: the inhibition is 9.07%.

With `COc1cccc(C(=O)NCC(c2ccco2)N2CCc3ccccc3C2)c1` (stereo not drawn), the inhibition was 7.73%.

In the case of `Cc1cccc(N2C(S)=C(C#N)C(=O)NC2c2ccco2)c1` (stereo not drawn), the inhibition is 48.2%.

On to `N#CC1=C(S)N(c2ccccc2)C(c2cccs2)NC1=O` (stereo not drawn), for which the inhibition was 53%.

`N#CC1=C(S)N(c2ccc(F)cc2)C(c2cccs2)NC1=O` (stereo not drawn): the inhibition was 38.9%.

As for `Cc1ccccc1N1C(S)=C(C#N)C(=O)NC1c1cccs1` (stereo not drawn), the inhibition is 39%.

Regarding `COC(=O)c1nnc(-c2ccccc2)nc1OC`, the inhibition is 4.64%.

For the molecule `CCN(CC(=O)Nc1ccccc1C(F)(F)F)C(=O)c1cc(-c2cccs2)nn1-c1ccccc1`, the inhibition was 1.06%.

On to `CCC(=O)OCc1cc(=O)oc2ccc3ccccc3c12`, for which the inhibition is 9.78%.

With `O=C(c1cncc(Br)c1)N1CCN(S(=O)(=O)c2ccc3ccccc3c2)CC1`, the inhibition is 2.91%.

`Nc1nccnc1C(=O)OCC(=O)NC1CCCc2ccccc21` (stereo not drawn): the inhibition was 2.06%.

Consider `CCN1CCN(c2sc(S(=O)(=O)CC)nc2S(=O)(=O)c2ccc(Cl)cc2)CC1`, for which the inhibition was 13.7%.

`Cc1ccc(C2=N/C(=C\c3cccs3)C(=O)N2Nc2ccccc2)cc1`: the inhibition is 4.5%.

`Cc1nccn1CCOc1ccc(Cl)cc1`: the inhibition was 19.6%.

With `COc1ccc(OCC(O)Cn2ccnc2C)cc1` (stereo not drawn), the inhibition was -5.32%.

Turning to `C/C(=N\Nc1nc2ccccc2[nH]1)c1ccc([N+](=O)[O-])cc1`, the inhibition was 9.3%.

`O=C(Nc1nc2ccccc2[nH]1)c1cccs1`: the inhibition was 5.07%.

Regarding `C/C(=N\Nc1nc2ccccc2[nH]1)c1ccc2c(c1)OCO2`, the inhibition was 29.4%.

Turning to `C/C(=N\Nc1nc2ccccc2[nH]1)c1ccc2c(c1)OCCO2`, the inhibition was 14.6%.

As for `C/C(=N\Nc1nc2ccccc2s1)c1cccs1`, the inhibition was 15.9%.

On to `C/C(=N\Nc1nc2ccccc2[nH]1)c1ccccn1`, for which the inhibition was 16.1%.

As for `COc1ccc(CN2C(=O)c3cccnc3C2=O)cc1S(=O)(=O)N1CCCCC1`, the inhibition was 5.59%.

Take `CCN1CCN(c2ccc(NC(=O)c3ccccc3F)cc2Cl)CC1`: the inhibition is 10.3%.

Regarding `O=C(CSc1nc(=O)n2ccccc2n1)N1CCC(Cc2ccccc2)CC1`, the inhibition was 2.37%.
